Results on 33 sequences are retold here after publication PMC12820563, “FoxP3 forms a head-to-head dimer in vivo and stabilizes its multimerization on adjacent microsatellites”.

Whole data set: some 16,000 sequences, median “rpm ratio (pull-down/input)” near 0.5, cut for the highest 2% near 5.5. The full list was thinned out, with the highest values kept by preference.

The experiment concerns the target T1, MBP-FoxP3dN (Mus musculus, UniProt Q99JB6 188-423).
T1 sequence: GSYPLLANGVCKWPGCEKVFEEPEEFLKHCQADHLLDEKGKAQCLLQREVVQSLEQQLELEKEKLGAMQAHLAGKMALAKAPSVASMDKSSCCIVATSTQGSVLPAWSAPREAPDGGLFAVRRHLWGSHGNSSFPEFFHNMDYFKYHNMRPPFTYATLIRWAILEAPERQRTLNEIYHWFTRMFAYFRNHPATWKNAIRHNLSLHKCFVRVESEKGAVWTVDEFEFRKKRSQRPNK
Kind of experiment: PD-seq (MBP pull-down with sequencing); 20 mM Tris-HCl pH 7.5, 100 mM NaCl, 1.5 mM MgCl2, 0.4 uM protein, 0.1 uM dsDNA library, 30 min, room temperature, amylose pull-down; high values mean tight binding. The settings on record: protein: recombinant; tags: His6-MBP; chain copies: 2; dsDNA, one strand shown. A digest of the protocol:
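Mouse FoxP3 or FoxP1 fragment lacking the N-terminus, His6-MBP-tagged and expressed in E. coli, was incubated at 0.4 µM with 0.1 µM Klenow-filled degenerate double-stranded DNA library for 30 min at room temperature in Tris pH 7.5 buffer with NaCl and MgCl2. Complexes captured on amylose resin were washed three times and their DNA sequenced on Illumina. Binding is reads-per-million enrichment of pull-down over input, replicates pooled.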
As to “GATGATTGTTCTCCCAGCTGATGAATTGTGAATGTCGAGTAAACAAATTTTCCTAATCTTTCTGTTCAAGCGCCATCTAC”, the binding signal is 1.32 RPM ratio (pull-down/input).

As for “GATGATTGTTCTCCCAGCTGATGAATTATGATAATCGAGTAAACAAATTTTCCTAATCTTTCTGTTCAAGCGCCATCTAC”, the binding signal was 0.653 RPM ratio (pull-down/input).

Take “GATGATTGTTCTCCCAGCTGATGAATTGTGCACCTCGAGTAAACAAATTTTCCTAATCTTTCTGTTCAAGCGCCATCTAC”: the binding signal was 2.92 RPM ratio (pull-down/input).

Take “GATGATTGTTCTCCCAGCTGATGAATTTGTAATATCGAGTAAACAAATTTTCCTAATCTTTCTGTTCAAGCGCCATCTAC”: the binding signal was 1.95 RPM ratio (pull-down/input).

Turning to “GATGATTGTTCTCCCAGCTGATGAATTTGTGTGTTCGAGTAAACAAATTTTCCTAATCTTTCTGTTCAAGCGCCATCTAC”, the binding signal was 5.99 RPM ratio (pull-down/input).

“GATGATTGTTCTCCCAGCTGATGAATTGTGCCTTTCGAGTAAACAAATTTTCCTAATCTTTCTGTTCAAGCGCCATCTAC”: the binding signal was 6.1 RPM ratio (pull-down/input).

On to “GATGATTGTTCTCCCAGCTGATGAATTATTTTACTCGAGTAAACAAATTTTCCTAATCTTTCTGTTCAAGCGCCATCTAC”, for which the binding signal is 0.529 RPM ratio (pull-down/input).

Take “GATGATTGTTCTCCCAGCTGATGAATTGGTGAATTCGAGTAAACAAATTTTCCTAATCTTTCTGTTCAAGCGCCATCTAC”: the binding signal was 0.867 RPM ratio (pull-down/input).

Consider “GATGATTGTTCTCCCAGCTGATGAATTACTTCTATCGAGTAAACAAATTTTCCTAATCTTTCTGTTCAAGCGCCATCTAC”, for which the binding signal is 0.347 RPM ratio (pull-down/input).

In the case of “GATGATTGTTCTCCCAGCTGATGAATTGTAGCTCTCGAGTAAACAAATTTTCCTAATCTTTCTGTTCAAGCGCCATCTAC”, the binding signal is 0.791 RPM ratio (pull-down/input).

Consider “GATGATTGTTCTCCCAGCTGATGAATTTGTTCTTTCGAGTAAACAAATTTTCCTAATCTTTCTGTTCAAGCGCCATCTAC”, for which the binding signal is 2.28 RPM ratio (pull-down/input).

For “GATGATTGTTCTCCCAGCTGATGAATTTTGCAATTCGAGTAAACAAATTTTCCTAATCTTTCTGTTCAAGCGCCATCTAC”, the binding signal was 5.75 RPM ratio (pull-down/input).

On to “GATGATTGTTCTCCCAGCTGATGAATTGAATAGATCGAGTAAACAAATTTTCCTAATCTTTCTGTTCAAGCGCCATCTAC”, for which the binding signal was 0.257 RPM ratio (pull-down/input).

“GATGATTGTTCTCCCAGCTGATGAATTCGTGCCATCGAGTAAACAAATTTTCCTAATCTTTCTGTTCAAGCGCCATCTAC”: the binding signal was 2.18 RPM ratio (pull-down/input).

In the case of “GATGATTGTTCTCCCAGCTGATGAATTGTTTTACTCGAGTAAACAAATTTTCCTAATCTTTCTGTTCAAGCGCCATCTAC”, the binding signal is 1.55 RPM ratio (pull-down/input).

Take “GATGATTGTTCTCCCAGCTGATGAATTGGGAAGGTCGAGTAAACAAATTTTCCTAATCTTTCTGTTCAAGCGCCATCTAC”: the binding signal was 0.234 RPM ratio (pull-down/input).

For the sequence “GATGATTGTTCTCCCAGCTGATGAATTTAGAGGCTCGAGTAAACAAATTTTCCTAATCTTTCTGTTCAAGCGCCATCTAC”, the binding signal is 0.583 RPM ratio (pull-down/input).

With “GATGATTGTTCTCCCAGCTGATGAATTGTTGTTCTCGAGTAAACAAATTTTCCTAATCTTTCTGTTCAAGCGCCATCTAC”, the binding signal was 7.17 RPM ratio (pull-down/input).

As to “GATGATTGTTCTCCCAGCTGATGAATTCTGGTCGTCGAGTAAACAAATTTTCCTAATCTTTCTGTTCAAGCGCCATCTAC”, the binding signal is 0.464 RPM ratio (pull-down/input).

For the sequence “GATGATTGTTCTCCCAGCTGATGAATTAGGACGCTCGAGTAAACAAATTTTCCTAATCTTTCTGTTCAAGCGCCATCTAC”, the binding signal was 0.484 RPM ratio (pull-down/input).

With “GATGATTGTTCTCCCAGCTGATGAATTCATATTGTCGAGTAAACAAATTTTCCTAATCTTTCTGTTCAAGCGCCATCTAC”, the binding signal is 1.06 RPM ratio (pull-down/input).

In the case of “GATGATTGTTCTCCCAGCTGATGAATTATCTTGGTCGAGTAAACAAATTTTCCTAATCTTTCTGTTCAAGCGCCATCTAC”, the binding signal was 0.323 RPM ratio (pull-down/input).

Turning to “GATGATTGTTCTCCCAGCTGATGAATTTAGTATATCGAGTAAACAAATTTTCCTAATCTTTCTGTTCAAGCGCCATCTAC”, the binding signal is 2.93 RPM ratio (pull-down/input).

Turning to “GATGATTGTTCTCCCAGCTGATGAATTGGGGCATTCGAGTAAACAAATTTTCCTAATCTTTCTGTTCAAGCGCCATCTAC”, the binding signal is 4.3 RPM ratio (pull-down/input).

For the sequence “GATGATTGTTCTCCCAGCTGATGAATTAACCGATTCGAGTAAACAAATTTTCCTAATCTTTCTGTTCAAGCGCCATCTAC”, the binding signal was 0.251 RPM ratio (pull-down/input).

As to “GATGATTGTTCTCCCAGCTGATGAATTCATTTGTTCGAGTAAACAAATTTTCCTAATCTTTCTGTTCAAGCGCCATCTAC”, the binding signal was 3.73 RPM ratio (pull-down/input).

With “GATGATTGTTCTCCCAGCTGATGAATTGAATGATTCGAGTAAACAAATTTTCCTAATCTTTCTGTTCAAGCGCCATCTAC”, the binding signal is 0.737 RPM ratio (pull-down/input).

With “GATGATTGTTCTCCCAGCTGATGAATTCTGTGCCTCGAGTAAACAAATTTTCCTAATCTTTCTGTTCAAGCGCCATCTAC”, the binding signal was 1.19 RPM ratio (pull-down/input).

“GATGATTGTTCTCCCAGCTGATGAATTCTTTGCATCGAGTAAACAAATTTTCCTAATCTTTCTGTTCAAGCGCCATCTAC”: the binding signal was 0.99 RPM ratio (pull-down/input).

With “GATGATTGTTCTCCCAGCTGATGAATTAGAAGGATCGAGTAAACAAATTTTCCTAATCTTTCTGTTCAAGCGCCATCTAC”, the binding signal is 0.225 RPM ratio (pull-down/input).

As for “GATGATTGTTCTCCCAGCTGATGAATTACGCGCATCGAGTAAACAAATTTTCCTAATCTTTCTGTTCAAGCGCCATCTAC”, the binding signal was 1.54 RPM ratio (pull-down/input).

In the case of “GATGATTGTTCTCCCAGCTGATGAATTCGCATTGTCGAGTAAACAAATTTTCCTAATCTTTCTGTTCAAGCGCCATCTAC”, the binding signal was 3.91 RPM ratio (pull-down/input).

Turning to “GATGATTGTTCTCCCAGCTGATGAATTAGGGGTTTCGAGTAAACAAATTTTCCTAATCTTTCTGTTCAAGCGCCATCTAC”, the binding signal was 0.738 RPM ratio (pull-down/input).
